The assay has as its system VDR:RXRa (NR concentration 270 nM, RXRa partner concentration 90 nM). Briefly: PBM binding z-score (relative to random genomic background probes); higher = stronger binding; sequences stand for … in GC…GCGATTGACAGCGTAGAATGAAGG
The protocol:
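Protein-binding microarray (Agilent 4x180K custom design, double-stranded 60-nt probes: 5' GC cap, 34-nt variable region, 24-nt constant primer region; full probe sequence given). Purified or IVT nuclear receptor:RXRα heterodimers (3:1 NR:RXRα, mostly 270:90 nM) or homodimers were incubated for 1 h in PBS with 2% milk and no ligand, then detected with Alexa488 antibodies. Fluorescence from o1-orientation probes (~5 replicates averaged) was converted to z-scores against 500 random hg19 background probes. Variable regions are seed direct-repeat (DR0–DR5) sites, all their single-nucleotide variants and half-site ablations.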
GCTAGTAGATCAAGGTTAAGAAAGACTAAGCTAA: the PBM binding z-score is -0.00199.

In turn, ATCGAAAGGTCGTGAGGTGAGTATCCAGAAAGGC gave a PBM binding z-score of 3.39.

As to ATCTCTAGGTAACCAAGTGCAGTGAATGCCGAAC, the PBM binding z-score amounted to 1.3.

For the sequence TAGCCTAGGTCAGATCTGGCCAGTATACGCTATA, the PBM binding z-score was 0.166.

With ACAATTAGTTGAGACGAGGGCAACCGATAGGTTG, the PBM binding z-score stood at 0.691.

CCGACTGGGGCATAAGGTTATCATAAGCCAGCCC showed a PBM binding z-score of 0.25.

Take CGAACTAGGTCTTTGACAGGACAGTGAATAGTAA: the PBM binding z-score is -0.318.

Regarding CCGACTGGGCCAAAGGTTACCATACTCAGTACGA, the PBM binding z-score was 1.21.

As for CTACCAAGGTGAGCAAGGTCGTTGATTACTATTC, the PBM binding z-score stood at 5.03.

On to GCTCGGAGGACAAGATCAGAGCTTTGTCCGTAGA, for which the PBM binding z-score was -0.806.

For ATATGTAGGTTAAGGGTCATTCATGTTGGTTCGC, the PBM binding z-score came to 5.08.

In the case of AGAATGAGGTTACCGAAGATCAGGGAAACGCTTG, the PBM binding z-score stood at 1.53.

The sequence CATACAGGCTCAGCTAGGCCAGAGTAGGGACGGC came in with a PBM binding z-score of -0.721.

With CCGACTGGGGCAGAAAGGTAACCATACCATCCGG, the PBM binding z-score is -0.526.

On to CCTTACGAGTCACTCCAGGTTATAGCATCGGAGT, for which the PBM binding z-score was 1.24.

Regarding TCATATAGGCAATACAGGTGAAAGTCGGCATCTA, the PBM binding z-score came to 0.582.

For the sequence CCTTGCGGGTCACGAGGTTATAGCACGACGAGCG, the PBM binding z-score is 4.93.

Consider GCTTCTAGGTCAGGTTGGTCAGCTAACGGGTACG, for which the PBM binding z-score was found to be 0.953.

CCTACTGGTCCAAAAAGGTCATTGATGCCGATAA gave a PBM binding z-score of 4.99.

GCGACTGGGGCAAAGCAGGCTACCATAAGGTTGG returned a PBM binding z-score of -0.662.

As for CAAACTAGGTCACCGGAAGGTCACAGTCCGCATG, the PBM binding z-score was 5.64.

In turn, GCAGACAGGTGAAACGCAGGTAGCTCAGGGTGGC registered a PBM binding z-score of -0.649.

Turning to TCTTGTAGATCAACAGGAGGTTAAGTAAGATCGA, the PBM binding z-score amounted to 0.844.

AGTCAAAGTTCAGGACGAGGTAACGCAAAGCACG had a PBM binding z-score of 2.89.

Turning to CGTCCAGGGTCAGCAGGTCAGTGAAAGCGACGTG, the PBM binding z-score is 4.15.

Sequence GCAAACAGGTGAAACGCAGGTAACTCAGGGTGGC returned a PBM binding z-score of -0.424.

In the case of GCTGCTAGGTCAGGTTGGCCAGCTAACGGGTACG, the PBM binding z-score is 0.052.

The sequence TAGCCTAGGTCATTCGGCCAGTATAGTACGCATC yielded a PBM binding z-score of 2.24.

Turning to CCAGACAGGTGATAGGTAACTCAGTCTGGTACGC, the PBM binding z-score was -0.0769.

CGTGAAAGTTCAAGGTAACGTAACAGAAAGCAGC returned a PBM binding z-score of 3.81.

As for ACTAGTTGGTCAGCTGAGGTCACTCACAATTCGG, the PBM binding z-score is 3.95.

ATCTCTAGGTAAGACTCAGTTCAATGAAGAACGC came in with a PBM binding z-score of 1.07.

ATCTCTAGGTAAAAGTTCAGTGACTCCCGAGGAT registered a PBM binding z-score of 1.71.

CTACAAAGGTGAACAAGGTCGTTGATTACTATTC returned a PBM binding z-score of 6.38.

On to TGAATGAGGTTAAAGATCAGGAAACGTGGCGTCG, for which the PBM binding z-score worked out at 1.95.

For the sequence TGTCAAGGTTCAAAGGTAACGTAAGTATCCACAC, the PBM binding z-score was found to be 4.59.

Sequence ATATGTAGCTTACATCCGGGTCATTCAGGCTATG returned a PBM binding z-score of 2.82.

With CCTTGCGGGTCACTCCAGGTTATAGCATCGGAGT, the PBM binding z-score was 3.51.

ATAGGTAGGTTACATCCGGGTCATTCAGGCTATG: the PBM binding z-score turned out to be 4.21.

For the sequence CCTCGGAGGAAAACAGGAGGTCAGAGCTGCCAGA, the PBM binding z-score worked out at 1.28.

These data come from the supplement of paper PMC6555819.
